# Experimental data: PubChem BioAssay (NCATS)
# Values without a mark were called inactive. Inconclusive results are not listed. Where a call stands in place of a potency, no number is given. Active and inactive are the calls of the source. Unless noted, calls follow the shape of the dose curve; as a rule, active = well fitted curve in the direction sought with a large enough effect; inconclusive = small, poorly fitted or top-dose-only effect, or another doubt; inactive = no such curve, though single readings can be large; an effect the other way counts as inactive or inconclusive.
# Experiments:
# CP192 = assay: qHTS profiling for inhibitors of Plasmodium falciparum proliferation (AID 504749); also: nearly all actives have a fitted effect of over 60% in size; also: potency is read from the fitted curve at half-maximal effect; conditions: P. falciparum in erythrocytes, SYBR Green DNA, 72 h; series mostly up to 28.7 µM
# In short: (§1)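 SYBR Green fluorescence (ex 485 nm, em 535 nm) reports parasite DNA after 72 h compound exposure of infected red cells at 0.3% parasitemia, 2.5% hematocrit; signal normalized to 0.29 uM artemisinin and vehicle wells.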
# CP268 = assay: as above; conditions: P. falciparum in erythrocytes, SYBR Green DNA, 72 h; series mostly up to 28.7 µM
# In short: as §1
# CP269 = assay: as above; conditions: P. falciparum in erythrocytes, SYBR Green DNA, 72 h; series mostly up to 28.7 µM
# In short: as §1
# CP297 = assay: as above; conditions: P. falciparum in erythrocytes, SYBR Green DNA, 72 h; series mostly up to 28.7 µM
# In short: as §1
# DIV14 = assay: as above; conditions: P. falciparum in erythrocytes, SYBR Green DNA, 72 h; series mostly up to 28.7 µM
# In short: as §1
# DIV17 = assay: as above; conditions: P. falciparum in erythrocytes, SYBR Green DNA, 72 h; series mostly up to 28.7 µM
# In short: as §1
# DIV30 = assay: as above; conditions: P. falciparum in erythrocytes, SYBR Green DNA, 72 h; series mostly up to 28.7 µM
# In short: as §1
# PC26 = assay: as above; conditions: P. falciparum in erythrocytes, SYBR Green DNA, 72 h; series mostly up to 28.7 µM
# In short: as §1
# W2 = assay: as above; conditions: P. falciparum in erythrocytes, SYBR Green DNA, 72 h; series mostly up to 28.7 µM
# In short: as §1
# [1] = target: DNA dC->dU-editing enzyme APOBEC-3G (Homo sapiens) (UniProt Q9HC16); assay: qHTS for inhibitors of Vif-A3G interactions: Validation (AID 588379)
# In short: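 Yellow fluorescence (Ex 488, Em 500-530) of Vif-coexpressing HeLa A3G-eYFP cells, scanned by Acumen cytometer, reports blocked A3G degradation. Cells plated at 700/well overnight at 37 deg C before compound addition, then a further overnight compound incubation at 37 deg C.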
# [2] = target: Glutathione peroxidase 1 (Homo sapiens) (UniProt P07203); assay: Primary qHTS Assay for Inhibitors of Recombinant Selenoprotein Glutathione Peroxidase 1 (GPX1) (AID 1845191); also: nearly all actives have a fitted effect of over 65% in size
# In short: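 GR-coupled readout: NADPH consumption tracked by fluorescence, ex 340/em 450 nm, at t=0 and after 15 min at RT. Final mix 10 nM GPX1, 1 mM GSH, 0.5 mM CHP, 0.5 mM NADPH, 100 nM GR, 0.01% BSA, following 30 min enzyme–compound preincubation.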
# [3] = target: Ubiquitin carboxyl-terminal hydrolase 1 (Homo sapiens) (UniProt O94782); assay: Inhibitors of USP1/UAF1: Pilot qHTS (AID 504865);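 also: rhodamine fluorescence freed from ubiquitin-rhodamine substrate followed over time; top concentration of the series differs between compounds; nearly all actives have a fitted effect of over 35% in size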
# In short: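 USP1/UAF1 complex (1nM) preincubated with compound 15 min at room temperature, then Ub-Rho substrate (150nM final) added. Fluorescence read kinetically at 480/540 nm, 6 reads every 60 seconds. Buffer: 50mM HEPES pH 7.8, 0.5mM EDTA, 0.1 mg/ml BSA, 1mM TCEP, 0.01% Tween-20.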
# CP266 = assay: qHTS profiling for inhibitors of Plasmodium falciparum proliferation (AID 504749); also: nearly all actives have a fitted effect of over 60% in size; also: potency is read from the fitted curve at half-maximal effect; conditions: P. falciparum in erythrocytes, SYBR Green DNA, 72 h; series mostly up to 28.7 µM
# In short: as §1
# CP329 = assay: as above; conditions: P. falciparum in erythrocytes, SYBR Green DNA, 72 h; series mostly up to 28.7 µM
# In short: as §1
# [4] = qHTS assay for small molecule agonists of the antioxidant response element (ARE) signaling pathway measured by Nrf2-dependant transcriptional activity (AID 720636; active = well fitted curve in the direction sought with a large enough effect in the repeat runs; an effect the other way counts as inactive or inconclusive;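 also: HepG2 cells with an ARE-driven luciferase reporter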)
# In short: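 Nrf2-dependent transcription is measured in ARE-luc HepG2 cells: compound is applied for 16 hr at 37 C after a 6 hr attachment period, and luciferase activity is quantified by luminescence using ONE-Glo.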
# [5] = target: Pyruvate kinase (Leishmania mexicana) (UniProt Q27686); assay: qHTS Validation Assay for Activators of Leishmania Mexicana Pyruvate Kinase (AID 959)
# In short: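 Compounds are tested as eight-point concentration series. Reactions contain 0.2 nM LmPYK E451W, 0.5 mM PEP, 0.1 mM ADP, 7 mM MgCl2 and 50 mM KCl at pH 7.2, run 1 h at room temperature, then read by PKLight luminescence.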
# [6] = target: Cytochrome P450 2C9 (Homo sapiens) (UniProt P11712); assay: qHTS Assay for Inhibitors and Substrates of Cytochrome P450 2C9 (AID 883); also: potency is read from the fitted curve at half-maximal effect; nearly all actives have a fitted effect of over 60% in size
# In short: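 10nM CYP2C9 + 100uM Luciferin-H (=KM), 25mM KPO4; cpd 10 min 37C; NADPH regen, 60 min 37C; stop/detect with P450 Glo-Buffer 20 min; luminescence. Norm. to 57uM sulphaphenazole as full inhibition.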
# [7] = target: Rap guanine nucleotide exchange factor 3 (Homo sapiens) (UniProt O95398); assay: Confirmatory qHTS for agonist of cAMP-regulated guanine nucleotide exchange factor 3 (EPAC1) (AID 1645881);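 also: EPAC1 catalysed release of BODIPY-GDP from Rap1B seen as fluorescence loss; nearly all actives have a fitted effect of over 75% in size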
# [8] = target: Rap guanine nucleotide exchange factor 4 (Homo sapiens) (UniProt Q8WZA2); assay: Confirmatory qHTS for agonist of cAMP-regulated guanine nucleotide exchange factor 4 (EPAC2) (AID 1645884);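 also: nucleotide exchange releases bodipy-GDP from Rap1 and this lowers its fluorescence; nearly all actives have a fitted effect of over 65% in size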
# [9] = target: Rap guanine nucleotide exchange factor 3 (Homo sapiens) (UniProt O95398); assay: Counterscreen qHTS for antagonist of cAMP-regulated guanine nucleotide exchange factor 3 (EPAC1) (AID 1645888);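 also: fluorescence loss as bound BODIPY-GDP is released from Rap1B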
# In short: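 Rap1B–BODIPY-GDP (250 nM) with 50 uM GDP; compounds pin-transferred to 9.74 nM–152 uM final (activator) or from 7.32 nM upwards (inhibitor). Fluorescence Ex/Em 480/540 nm read at 5 and 30 min, then after adding cAMP or buffer, at room temperature.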
# Rap guanine nucleotide exchange factor 3 (Homo sapiens), sequence (O95398 whole entry, looked up): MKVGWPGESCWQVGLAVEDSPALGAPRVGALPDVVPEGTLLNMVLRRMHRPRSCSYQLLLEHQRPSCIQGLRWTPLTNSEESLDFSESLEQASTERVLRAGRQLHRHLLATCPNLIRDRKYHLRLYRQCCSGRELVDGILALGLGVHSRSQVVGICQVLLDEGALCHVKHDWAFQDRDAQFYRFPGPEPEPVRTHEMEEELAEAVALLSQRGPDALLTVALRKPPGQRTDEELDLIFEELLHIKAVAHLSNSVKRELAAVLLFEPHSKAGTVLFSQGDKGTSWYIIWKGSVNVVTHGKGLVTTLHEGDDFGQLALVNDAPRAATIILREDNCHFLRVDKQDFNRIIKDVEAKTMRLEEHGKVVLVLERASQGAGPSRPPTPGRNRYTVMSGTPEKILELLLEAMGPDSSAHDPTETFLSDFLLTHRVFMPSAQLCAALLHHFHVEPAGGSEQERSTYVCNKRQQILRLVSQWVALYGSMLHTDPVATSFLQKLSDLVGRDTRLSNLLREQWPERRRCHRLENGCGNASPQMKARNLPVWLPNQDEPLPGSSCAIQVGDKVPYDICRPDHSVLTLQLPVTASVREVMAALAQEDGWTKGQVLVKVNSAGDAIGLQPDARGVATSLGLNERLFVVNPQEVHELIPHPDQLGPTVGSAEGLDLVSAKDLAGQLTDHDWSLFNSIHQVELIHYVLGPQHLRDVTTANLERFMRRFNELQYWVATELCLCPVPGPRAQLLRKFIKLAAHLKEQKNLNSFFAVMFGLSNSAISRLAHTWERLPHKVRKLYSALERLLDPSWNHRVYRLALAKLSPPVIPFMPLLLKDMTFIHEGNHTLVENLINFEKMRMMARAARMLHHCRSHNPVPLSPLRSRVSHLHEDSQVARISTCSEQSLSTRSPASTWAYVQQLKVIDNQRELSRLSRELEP
# Rap guanine nucleotide exchange factor 4 (Homo sapiens), sequence (Q8WZA2 whole entry, looked up): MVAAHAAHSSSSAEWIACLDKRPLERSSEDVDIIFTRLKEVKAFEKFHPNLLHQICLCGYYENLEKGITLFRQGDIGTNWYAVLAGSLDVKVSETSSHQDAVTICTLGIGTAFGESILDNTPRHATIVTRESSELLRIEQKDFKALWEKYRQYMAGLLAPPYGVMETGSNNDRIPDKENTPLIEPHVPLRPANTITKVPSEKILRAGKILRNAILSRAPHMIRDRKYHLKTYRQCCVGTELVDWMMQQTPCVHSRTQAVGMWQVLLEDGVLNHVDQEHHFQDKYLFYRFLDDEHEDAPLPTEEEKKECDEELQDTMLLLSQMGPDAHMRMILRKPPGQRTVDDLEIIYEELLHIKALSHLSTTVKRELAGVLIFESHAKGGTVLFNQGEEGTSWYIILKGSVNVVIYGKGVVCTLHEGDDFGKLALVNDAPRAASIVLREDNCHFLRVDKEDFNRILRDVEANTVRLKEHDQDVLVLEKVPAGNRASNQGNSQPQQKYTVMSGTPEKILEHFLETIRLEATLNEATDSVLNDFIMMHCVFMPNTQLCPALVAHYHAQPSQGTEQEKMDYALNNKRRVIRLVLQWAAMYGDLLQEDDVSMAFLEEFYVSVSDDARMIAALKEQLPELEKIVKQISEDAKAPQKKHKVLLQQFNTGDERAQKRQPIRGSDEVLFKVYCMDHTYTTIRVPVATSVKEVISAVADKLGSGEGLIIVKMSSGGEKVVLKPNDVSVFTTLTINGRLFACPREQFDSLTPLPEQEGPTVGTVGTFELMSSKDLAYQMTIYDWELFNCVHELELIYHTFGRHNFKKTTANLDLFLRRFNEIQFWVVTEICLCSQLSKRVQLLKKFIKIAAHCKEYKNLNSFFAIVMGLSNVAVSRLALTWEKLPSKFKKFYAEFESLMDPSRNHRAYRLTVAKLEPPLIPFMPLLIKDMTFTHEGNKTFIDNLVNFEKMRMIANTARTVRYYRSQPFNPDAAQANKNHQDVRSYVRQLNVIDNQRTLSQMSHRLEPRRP
# Ubiquitin carboxyl-terminal hydrolase 1 (Homo sapiens), sequence (O94782 whole entry, looked up): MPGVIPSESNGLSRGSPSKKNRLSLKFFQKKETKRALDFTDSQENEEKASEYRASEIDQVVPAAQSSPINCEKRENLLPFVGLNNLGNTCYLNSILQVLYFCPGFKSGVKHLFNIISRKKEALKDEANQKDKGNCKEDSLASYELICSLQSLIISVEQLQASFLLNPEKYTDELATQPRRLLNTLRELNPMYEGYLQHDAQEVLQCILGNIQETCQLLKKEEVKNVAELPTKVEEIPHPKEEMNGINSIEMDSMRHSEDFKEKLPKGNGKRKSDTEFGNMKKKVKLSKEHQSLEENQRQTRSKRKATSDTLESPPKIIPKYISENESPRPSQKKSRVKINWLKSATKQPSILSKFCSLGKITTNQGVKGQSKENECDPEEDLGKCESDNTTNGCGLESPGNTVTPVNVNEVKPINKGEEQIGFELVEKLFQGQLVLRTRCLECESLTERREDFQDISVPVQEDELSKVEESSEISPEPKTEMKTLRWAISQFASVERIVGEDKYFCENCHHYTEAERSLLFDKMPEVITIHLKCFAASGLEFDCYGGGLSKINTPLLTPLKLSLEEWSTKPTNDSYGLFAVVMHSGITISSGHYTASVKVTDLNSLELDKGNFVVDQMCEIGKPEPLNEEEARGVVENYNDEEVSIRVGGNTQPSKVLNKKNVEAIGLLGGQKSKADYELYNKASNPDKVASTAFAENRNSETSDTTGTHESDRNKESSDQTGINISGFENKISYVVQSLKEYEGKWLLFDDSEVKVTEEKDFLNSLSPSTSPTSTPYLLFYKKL
# Cytochrome P450 2C9 (Homo sapiens), sequence (P11712 whole entry, looked up): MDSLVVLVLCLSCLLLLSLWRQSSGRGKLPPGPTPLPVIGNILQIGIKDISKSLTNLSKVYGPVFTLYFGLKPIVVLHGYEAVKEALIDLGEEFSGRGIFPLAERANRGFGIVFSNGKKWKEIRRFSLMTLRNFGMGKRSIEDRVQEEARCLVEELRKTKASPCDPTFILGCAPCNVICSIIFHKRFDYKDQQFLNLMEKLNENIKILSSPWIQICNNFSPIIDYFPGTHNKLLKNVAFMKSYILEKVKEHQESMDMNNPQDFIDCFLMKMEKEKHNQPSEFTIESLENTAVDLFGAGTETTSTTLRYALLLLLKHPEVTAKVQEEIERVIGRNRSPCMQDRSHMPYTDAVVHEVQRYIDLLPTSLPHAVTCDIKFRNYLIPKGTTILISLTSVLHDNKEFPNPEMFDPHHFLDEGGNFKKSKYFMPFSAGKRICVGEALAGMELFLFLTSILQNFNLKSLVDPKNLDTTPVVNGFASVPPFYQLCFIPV
# DNA dC->dU-editing enzyme APOBEC-3G (Homo sapiens), sequence (Q9HC16 whole entry, looked up): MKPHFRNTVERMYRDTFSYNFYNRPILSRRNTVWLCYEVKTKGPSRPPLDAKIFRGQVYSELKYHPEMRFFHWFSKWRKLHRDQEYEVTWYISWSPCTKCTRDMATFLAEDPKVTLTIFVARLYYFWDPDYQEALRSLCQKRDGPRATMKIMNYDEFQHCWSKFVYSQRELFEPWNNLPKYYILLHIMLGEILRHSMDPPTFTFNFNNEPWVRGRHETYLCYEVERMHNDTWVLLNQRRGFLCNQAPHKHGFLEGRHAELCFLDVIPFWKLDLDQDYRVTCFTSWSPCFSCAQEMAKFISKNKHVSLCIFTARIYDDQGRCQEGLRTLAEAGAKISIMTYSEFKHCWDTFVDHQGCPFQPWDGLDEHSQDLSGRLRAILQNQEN
# Pyruvate kinase (Leishmania mexicana), sequence (Q27686 2-499 E452W): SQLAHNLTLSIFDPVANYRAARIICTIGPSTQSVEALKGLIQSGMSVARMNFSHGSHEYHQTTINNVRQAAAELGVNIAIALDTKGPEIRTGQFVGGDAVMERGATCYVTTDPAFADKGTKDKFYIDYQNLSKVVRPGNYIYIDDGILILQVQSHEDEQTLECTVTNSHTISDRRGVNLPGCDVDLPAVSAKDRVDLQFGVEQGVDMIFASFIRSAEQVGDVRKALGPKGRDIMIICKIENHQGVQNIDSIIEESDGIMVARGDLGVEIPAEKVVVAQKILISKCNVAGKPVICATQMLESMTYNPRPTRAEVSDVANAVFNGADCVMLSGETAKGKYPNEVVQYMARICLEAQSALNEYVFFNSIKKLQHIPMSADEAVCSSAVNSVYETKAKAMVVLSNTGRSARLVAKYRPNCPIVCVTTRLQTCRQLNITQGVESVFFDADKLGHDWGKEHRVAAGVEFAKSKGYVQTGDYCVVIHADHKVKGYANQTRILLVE
# Glutathione peroxidase 1 (Homo sapiens), sequence (P07203 whole entry, looked up): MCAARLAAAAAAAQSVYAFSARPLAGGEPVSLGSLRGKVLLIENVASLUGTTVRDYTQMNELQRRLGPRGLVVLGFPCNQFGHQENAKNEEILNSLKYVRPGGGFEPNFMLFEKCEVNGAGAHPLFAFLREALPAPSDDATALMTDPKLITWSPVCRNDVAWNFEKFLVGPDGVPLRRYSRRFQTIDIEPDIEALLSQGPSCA
structure (smiles),measurement,setting,value
CC(C)C[C@H]1C(=O)N2CCCC2[C@]2(O)O[C@](NC(=O)[C@@H]3C=C4c5cccc6[nH]c(Br)c(c56)C[C@H]4N(C)C3)(C(C)C)C(=O)N12 (stereo partly specified),Potency,CP192,16.9 µM (active)
same,Potency,CP268,12 µM (active)
same,Potency,CP269,10.7 µM (active)
same,Potency,CP297,10.7 µM (active)
same,Potency,DIV14,3.38 µM (active)
same,Potency,DIV17,3.79 µM (active)
same,Potency,DIV30,5.36 µM (active)
same,Potency,PC26,5.36 µM (active)
same,Potency,W2,1.69 µM (active)
COc1cc(=O)n(C)c2c(OCC(O)C(C)(C)O)cccc12 (stereo unspecified),outcome,[1],inactive
Cc1ccccc1N1CCN(S(=O)(=O)C[C@]23CCC(CC2NC(=O)[C@@H](N)CCS(C)(=O)=O)C3(C)C)CC1 (stereo partly specified),Potency,[2],inactive
COc1ccc(CCNC[C@@H](O)c2ccc(O)cc2)cc1OC,Potency,[3],inactive
same,Potency,CP192,inactive
same,Potency,CP266,inactive
same,Potency,CP268,inactive
same,Potency,CP269,inactive
same,Potency,CP329,inactive
CC(C)(C)[C@]1(O)CCN2CC3c4ccccc4CCc4cccc(c43)[C@@H]2C1 (stereo partly specified),Potency,CP329,inactive
same,Potency,DIV14,10.7 µM (active)
same,Potency,DIV17,15.1 µM (active)
same,Potency,W2,5.36 µM (active)
N[C@H](Cc1ccc(O)c(O)c1)C(=O)O,outcome,[4],inactive
COc1cc2c(cc1OC)C(c1ccccc1)CN(C)CC2 (stereo unspecified),Potency,[3],inactive
same,Potency,CP266,inactive
same,Potency,DIV30,inactive
same,Potency,PC26,inactive
CCSC(N)=Nc1ccc(C(F)(F)F)cc1,outcome,[5],inactive
COC(=O)c1c(-c2cc(OC)c(OC)c(OC)c2)c2ccc(OCc3ccccn3)cc2c(=O)n1-c1ccc(N)cc1,Potency,[6],3.98 µM (active)
CN1C2CC(OC(=O)C(CO)c3ccccc3)CC1C1OC12 (stereo unspecified),outcome,[7],inactive
same,activation,[8],2.48% [at 17.1 µM]
same,outcome,[9],inactive
CCCC(=O)NCCc1c2n(c3ccc(OC)cc13)Cc1ccccc1-2,Potency,[6],1.26 µM (active)
CN1C[C@H](C(=O)N[C@]2(C)O[C@@]3(O)C4CCCN4C(=O)[C@H](Cc4ccccc4)N3C2=O)C[C@@H]2c3cccc4[nH]cc(c34)C[C@H]21 (stereo partly specified),outcome,[1],inactive
CC(=O)NC(c1cccs1)c1cc(Br)c2cccnc2c1O (stereo unspecified),outcome,[7],inactive
same,activation,[8],0% [at 17.1 µM]
same,outcome,[9],inactive
